This is part of a sample that, as a whole, favours compounds with a hit. Of some 83,000 tested, about 20% had one in any assay.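 Single-dose data. Exposure time 48 hours. Values below 10 considered active.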 Activity calls are given as the source filed them.
The compounds below were run on 786-0 renal (assay: NCI-60 one-dose screen, 48 h (100 = growth as untreated, 0 = no growth, -100 = all killed)). Conditions: 10 µM unless noted.

| Compound | growth |
| --- | --- |
| CC(C)CSc1nc(Nc2ccccc2)c(C#N)c(-c2ccc(F)cc2)n1 | -45.6% (active) |
| CCCCC(=O)Nc1c(C(=O)Nc2ccccc2)sc2nc3c(cc12)C(OC(=O)CCCC)CCC3 (configuration not stated) | 84.1% (inactive) |
| COC(=O)[C@]1(C)CCC[C@]2(C)[C@H]3C[C@H]4C(C(C)C)=C[C@]3(CC[C@H]21)[C@@H]1C(=O)N(CCC#N)C(=O)[C@@H]14 | 99.7% (inactive) |
| CCN1CCN(c2ccc(NC(=O)Nc3nc4ccc(-c5ccccc5OC)cc4s3)cc2)CC1 | -80.7% (active) |
| C[C@H]1[C@H](C)CC[C@]2(C(=O)OCCOCCOCC[P+](c3ccccc3)(c3ccccc3)c3ccccc3)CC[C@]3(C)C(=CC[C@@H]4[C@@]5(C)CC[C@H](OC(=O)C(Cl)Cl)C(C)(C)[C@@H]5CC[C@]43C)[C@H]12 | -38.3% (active) |
| COc1ccc(/C(=N\O)c2cc(C)c(OC)c(C)c2)cc1O | 35.3% (inactive) |
| O=C(Nc1nccs1)c1noc2ccccc12 | 95.7% (inactive) |
| CCOc1ccccc1C(=O)/C=C/c1cc2ccccc2[nH]c1=O | -21.7% (active) |
| Cc1ccc(-c2nc(C#N)c(S(=O)(=O)N(C)CCO)o2)cc1 | 79.6% (inactive) |
| Cc1ccc(C2CC(c3ccc(Nc4nc(NCCO)nc(NCCO)n4)cc3)=NN2c2ccc(Cl)cc2)cc1 (configuration not stated) | 23.7% (inactive) |
| CN(C)CCCn1c2c(c3cc(-c4cccc(S(N)(=O)=O)c4)ccc3c1=O)C(=O)c1ccccc1-2 | 30.6% (inactive) |
| C=C(C)[C@@H]1CC[C@]2(C(=O)OCCOCCOCC[P+](c3ccccc3)(c3ccccc3)c3ccccc3)CC[C@]3(C)[C@H](CC[C@@H]4[C@@]5(C)CC[C@H](OC(=O)C(Cl)Cl)C(C)(C)[C@@H]5CC[C@]43C)[C@@H]12 | -85.1% (active) |
| COC(=O)/C=C/c1cc(OC(C)=O)c2c(c1)C(C(=O)OC)C(c1ccc(OC(C)=O)c(OC(C)=O)c1)O2 (configuration not stated) | 19.8% (inactive) |
| O=C(Nc1ccc(S(=O)(=O)NC2CCCCCC2)cc1)C(c1ccccc1)S(=O)(=O)c1ccc(F)cc1 (configuration not stated) | 20.4% (inactive) |
| COc1ccc2cc(/C=C3\N=C(c4cc(OC)c(OC)c(OC)c4)OC3=O)c(OC)nc2c1 | 100% (inactive) |
| N#Cc1ccc(C2C3=C(CCCC3=O)OC3=C2C(=O)c2ccccc2C3=O)cc1 (configuration not stated) | 94.7% (inactive) |
| COCCOCCOCc1n(Cc2ccc3ccccc3c2)c2ccccc2[n+]1Cc1ccc2ccccc2c1 | 23.6% (inactive) |
| CC(=O)Nc1c(C(=O)Nc2ccccc2)sc2nc3c(cc12)C(OC(C)=O)CCC3 (configuration not stated) | 71.7% (inactive) |
| CCc1ccc(OCc2ccccc2C(=O)Nc2ccc3nc(C)cc(N)c3c2)cc1 | -88.9% (active) |

| Compound | growth |
| --- | --- |
| COc1ccc(C2C(c3ccccc3)C(=O)N2c2cc(OC)c(OC)c(OC)c2)cc1I (configuration not stated) | 17.4% (inactive) |
| COc1cc(/C=C/C(=O)c2cccs2)ccc1OCc1ccc(Cl)nc1 | 75.3% (inactive) |
| C=C1C(=O)O[C@H]2[C@H]1CC/C(COC(=O)CCCCCCC(=O)OC/C1=C/CC[C@@]3(C)O[C@H]3[C@H]3OC(=O)C(=C)[C@@H]3CC1)=C\CC[C@@]1(C)O[C@@H]21 | 20.9% (inactive) |
| COc1ccc(C2CC(c3ccc(OC)cc3O)=NN2c2ccc(S(N)(=O)=O)cc2)cc1 (configuration not stated) | 38.5% (inactive) |
| CCCn1cc(/C=N\N=C2\C(=O)Nc3ccc(C)cc32)c2ccccc21 | 64.5% (inactive) |
| N#Cc1c(-c2ccc(Cl)cc2)cc(-c2cc3ccccc3o2)nc1SCC(=O)c1ccc(Cl)cc1 | 97.2% (inactive) |
| CCCCCCCCCCCCCC1=NCC[N+]1(CCO)Cc1ccccc1 (configuration not stated) | -80.5% (active) |
| Nc1c(C(=O)Nc2cccc3ccccc23)sc2nc3c(cc12)CCCCC3 | 30.5% (inactive) |
| Cc1c(Cl)cccc1NC(=O)c1sc2nc3c(cc2c1N)CCCCCC3 | 23.3% (inactive) |
| N#Cc1c(-c2ccc(F)cc2)nc(N=Nc2c(O)[nH]c3ccc(Cl)cc23)nc1N1CCOCC1 | 17% (inactive) |
| Cc1ccccc1NC(=O)c1sc2nc(C)c(C(C)O)cc2c1N (configuration not stated) | 57% (inactive) |
| COc1cc(F)c(-c2nc3c(C)cccc3n2Cc2c(F)cccc2F)c(F)c1 | 85.7% (inactive) |
| Oc1ccc(CNNc2ccnc3c(O)cccc23)c2cccnc12 | 39% (inactive) |
| CC1(C)Cc2c(Br)c(Br)c(Br)c(OCC(O)CN3CCOCC3)c2O1 (configuration not stated) | 79.2% (inactive) |
| CCCCCOC(=O)c1ccccc1O | 94.4% (inactive) |
| C=C1C(=O)O[C@H]2[C@H]1CC/C(COC(=O)CCCCCCCCC(=O)OC/C1=C/CC[C@@]3(C)O[C@H]3[C@H]3OC(=O)C(=C)[C@@H]3CC1)=C\CC[C@@]1(C)O[C@@H]21 | -29.1% (active) |
| C=C1C(=O)O[C@H]2[C@H]1CCC(/C=N/c1ncc(Br)cc1N)=C\CC[C@@]1(C)O[C@@H]21 | -13.9% (active) |
| O=C1CCC23OC(c4ccccc4N12)C(O)C(O)C3O (configuration not stated) | 98.8% (inactive) |

Source: PubChem BioAssay (NCI)
